Measurements reported in PubChem BioAssay AID1645857 (Buhrlage Lab, Dana-Farber Cancer Institute and Novartis …, 2021).
The campaign covered roughly 47,000 compounds. About 1,400 (3%) were called active. Shown is part of a subset that was picked to be rich in actives. Values without a mark were called inactive. Cut-off read from the data, not from the text of the source: active = inhibition above about 30%; inactive = the rest.

biological target: Ubiquitin carboxyl-terminal hydrolase 28 (Homo sapiens) (UniProt Q96RU2); assay: inhibitors of human USP28 deubiquitinase (AID 1645857); settings: purified USP28, Ub-rhodamine cleavage fluorescence, 30 min; at 25 µM; active compounds read high
Sequence (Q96RU2 whole entry, looked up): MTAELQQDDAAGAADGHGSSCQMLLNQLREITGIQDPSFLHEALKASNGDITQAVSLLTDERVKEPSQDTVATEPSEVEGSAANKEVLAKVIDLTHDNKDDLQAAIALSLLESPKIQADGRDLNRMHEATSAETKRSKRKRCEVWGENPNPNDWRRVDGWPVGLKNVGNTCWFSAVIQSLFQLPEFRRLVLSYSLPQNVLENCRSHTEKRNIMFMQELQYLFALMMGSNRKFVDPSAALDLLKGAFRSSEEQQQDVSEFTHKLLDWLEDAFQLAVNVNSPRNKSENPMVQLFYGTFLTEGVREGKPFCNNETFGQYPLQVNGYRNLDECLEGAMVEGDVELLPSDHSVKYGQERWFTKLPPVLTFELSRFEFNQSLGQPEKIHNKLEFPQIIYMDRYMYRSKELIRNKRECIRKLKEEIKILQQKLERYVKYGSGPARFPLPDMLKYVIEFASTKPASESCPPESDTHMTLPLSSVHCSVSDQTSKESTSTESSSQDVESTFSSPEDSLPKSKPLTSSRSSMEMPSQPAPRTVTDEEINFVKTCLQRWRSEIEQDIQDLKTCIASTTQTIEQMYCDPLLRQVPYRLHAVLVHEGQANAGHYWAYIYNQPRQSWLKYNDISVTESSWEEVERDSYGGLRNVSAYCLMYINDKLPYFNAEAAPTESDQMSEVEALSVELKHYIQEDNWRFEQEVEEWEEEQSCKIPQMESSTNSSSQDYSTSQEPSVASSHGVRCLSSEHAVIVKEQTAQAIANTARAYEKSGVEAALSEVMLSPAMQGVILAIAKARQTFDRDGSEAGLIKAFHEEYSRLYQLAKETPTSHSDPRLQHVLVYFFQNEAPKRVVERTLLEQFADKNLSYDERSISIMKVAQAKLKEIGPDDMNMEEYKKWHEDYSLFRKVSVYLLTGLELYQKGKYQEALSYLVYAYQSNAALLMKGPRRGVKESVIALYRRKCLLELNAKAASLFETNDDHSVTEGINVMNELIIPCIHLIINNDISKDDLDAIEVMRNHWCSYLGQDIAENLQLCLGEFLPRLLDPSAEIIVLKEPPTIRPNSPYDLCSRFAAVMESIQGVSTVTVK

Row | SMILES | inhibition
1 | COc1ccc(/C=C/C(=O)Nc2ccc3c(c2)OCCO3)cc1Br | 76.8% (active)
2 | CC(C)(C)c1nn(-c2ccccc2)c2[nH]c(=O)c(CNCCc3ccccc3)cc12 | 20.3%
3 | COc1ccccc1N1C(=O)c2ccccc2N2C(=O)c3ccccc3C12 (centres undefined) | 6.01%
4 | O=C(CCc1csc(NC(=O)c2ccc(=O)[nH]c2)n1)NCCc1c[nH]c2ccccc12 | -13.5%
5 | Cc1ccc(NC(=O)Cc2sc(Nc3ccc(C)cc3)nc2O)cc1 | 75.6% (active)
6 | CCOC(=O)c1cnn(-c2ccc(C(=O)Nc3ccc(C(C)=O)cc3)cn2)c1N | -5.3%
7 | CCc1ccc(NC(=O)N2C[C@H]3C[C@H]4[C@](C2)(CN(Cc2cccnc2)S4(=O)=O)O3)cc1 | 1.25%
8 | CC(C)Cc1nc2sc3c(NCc4ccco4)ncnc3c2c2c1CCC2 | 21.3%
9 | O=S(=O)(Nc1ccc(Cc2ccncc2)cc1)c1ccc2c(c1)OCCO2 | 9.83%
10 | COc1ccc(-c2[nH]c3ccccc3c2SCCNC(=O)c2ccc(S(=O)(=O)N3CCOCC3)cc2)cc1 | 32.8% (active)
11 | CCc1ccc(NC(=O)CSc2nnc(-c3cnccn3)n2Cc2ccco2)cc1 | -5.3%
12 | O=C1COC2(CCN(c3ncccn3)CC2)CN1Cc1cccc(F)c1 | -14.6%
13 | COc1ccc2[nH]c3c(NCCCN4CCOCC4)ncnc3c2c1 | -8.4%
14 | CC1CCCCN1CC(=O)N1CCc2cc(S(N)(=O)=O)ccc21 (centres undefined) | -35.3%
15 | CN(C)CCCNC(=O)/C=C/c1ccc(OCc2c(F)cccc2Cl)cc1 | 34.5% (active)
16 | COc1ccccc1CCNC(=O)CCc1c(C)c2ccc(O)c(C)c2oc1=O | 2.41%
17 | COc1ccc(CNC(=O)c2ccccc2-c2ncc(-c3ccccc3)o2)cc1 | 21.9%
18 | COc1cc(N2CC[C@@H]3[C@@H](CO[C@H]3CNC(=O)C3CC3)C2)ncn1 | 5.25%
19 | C=C1CCC2[C@](C)(CCC[C@]2(C)C(=O)OC)[C@H]1CCc1ccoc1C[N+](C)(C)Cc1ccccc1 (some centres undefined) | 50.6% (active)
20 | CNc1nc2c(c(=O)n1C)CN(C(=O)Nc1ccccc1Oc1ccccc1)CC2 | 14.2%
21 | Clc1ccc(C[n+]2cc(-c3ccc(Cl)cc3)n3c2CCC3)cc1 | 54.6% (active)
22 | Cn1c(N2CCN(C(=O)c3cccc(Cl)c3)CC2)cc(=O)n(C)c1=O | -5.96%
23 | Cc1cc(C)c(NC(=O)CCN2C(=O)c3cccnc3Sc3ccccc32)c(C)c1 | 32.4% (active)
24 | COc1ccccc1NC(=O)CCC(=O)N1CCSc2ccccc21 | -4.12%
25 | COc1ccccc1-c1ccc2nnc(SCC(=O)Nc3ccc4c(c3)OCCO4)n2n1 | 3.38%

Row | SMILES | inhibition
26 | O=C1NC2(CCCc3ccccc32)C(=O)N1Cc1csc(-c2ccc(Cl)cc2)n1 (centres undefined) | 2.68%
27 | COc1ccc(NC(=O)c2sc(N3CCOCC3)nc2-c2ccccc2)c(OC)c1 | 15.1%
28 | CCN(CC)c1ccc(NC(=O)Nc2ccc(OCc3ccccc3)cc2)cc1 | -7.22%
29 | COc1ccc(CCNC(=O)CCCn2c(=O)c3ccccc3n(CC(=O)OCc3ccccc3)c2=O)cc1OC | 26.2%
30 | Cc1cccc(-c2nnc(-c3cccc(S(=O)(=O)N4CCCC4)c3)o2)c1 | 4.29%
31 | COc1cccc(-c2noc(CN3CCCC3c3cc(OC)ccc3OC)n2)c1 (centres undefined) | -19.5%
32 | COCCN1C(=O)CCc2cc(NS(=O)(=O)c3cc(C)cc(C)c3)ccc21 | -19.5%
33 | CC(C)c1ccc(OCC(=O)NCc2nnnn2-c2ccc(Cl)cc2)cc1 | 20.1%
34 | COc1cc(O)sc1C=Nc1ccc(Oc2ccccc2)cc1 | 40.7% (active)
35 | CCc1nc2ccc(C(=O)Nc3nc(-c4ccc5c(c4)CCN5C(=O)c4ccc(C)cc4)c(C)s3)cc2nc1CC | -7.6%
36 | Cc1nc(-c2cccc(S(=O)(=O)NCc3ccc(Cl)cc3)c2)no1 | 15.5%
37 | Cc1cc(-c2nnc(SCC(=O)Nc3ccc(Br)c(C)c3)n2N)n[nH]1 | 38.4% (active)
38 | CC1CCN(c2nc(F)c3c(c2F)S(=O)(=O)CCN3Cc2cccnc2)CC1 | -20.5%
39 | c1cc(CNCc2ccc3c(c2)OCO3)ccn1 | -2.19%
40 | COc1cc(-c2nc3sc4c(c3c(=O)[nH]2)CCC(C)C4)ccc1OCc1ccc(C)cc1 (centres undefined) | 13.3%
41 | COc1cccc(C2C(C(=O)Nc3ccccc3C)=C(C)Nc3ncnn32)c1OCc1ccccc1 (centres undefined) | 2.46%
42 | COc1ccccc1NC(=O)N1CCN(Cc2nc3ccccc3o2)CC1 | -5.25%
43 | Cc1ccc(C(=O)Nc2cccc3c2CCCC3)cc1C | 1.01%
44 | COc1cccc(C2c3[nH]c4ccccc4c3C[C@@H]3C(=O)N(CCCn4ccnc4)CC(=O)N23)c1 (some centres undefined) | -0.857%
45 | O=C(CSc1ncnc2c1oc1ccccc12)NC1CCCC1 | 46.9% (active)
46 | N#Cc1ccccc1Cn1c(=O)n(CCCC(=O)NCc2ccc(F)cc2)c(=O)c2ccccc21 | 8.1%
47 | O=C(CSc1nnc(-c2ccc3c(c2)OCO3)n1-c1ccccc1)OCC(=O)c1ccccc1 | 14.9%
48 | CC1CCCCN1Cc1nc2c([nH]1)c(=O)n(C)c(=O)n2C (centres undefined) | -0.186%
49 | Cc1[nH]c(C(=O)N2CCCC(C(=O)NCc3cccnc3)C2)c(C)c1C (centres undefined) | -6.57%
50 | Cc1ccc(-c2nnc(CCC(=O)O)o2)cc1 | -0.555%

Row | SMILES | inhibition
51 | COCCCNC(=O)c1cc2c(=O)n3ccccc3nc2n1Cc1ccccc1 | 9.14%
52 | O=C(Nc1ccc2c(c1)OCO2)c1sc2cc(Cl)ccc2c1Cl | -10.3%
53 | CC(C)CN1C[C@@]23CN(C(=O)NCCc4ccc(F)cc4)C[C@@H](C[C@@H]2S1(=O)=O)O3 | 32.3% (active)
54 | CC1(C(=O)NC2CCCCCC2)Cn2c(nc3ccccc32)C(=O)N1CCc1ccccc1 (centres undefined) | -1.29%
55 | O=C(c1ccc(N2CCCC2)nn1)N1CCN(c2ccccn2)CC1 | 2.13%
56 | Cc1cc(-c2cc(N)n(-c3ccccc3)n2)c(C)n1-c1cccc(C(F)(F)F)c1 | 3.89%
57 | CCCCn1c(=O)c(CCC(=O)OCC(=O)Nc2ccc(C)c(Cl)c2)nc2ccccc21 | -33.9%
58 | COc1cccc(-c2cnc(C(O)c3sccc3C)[nH]2)c1 (centres undefined) | -14.5%
59 | COc1ccc(CCNC(=O)c2ccccc2OCc2ccc(F)cc2)cc1 | 10.8%
60 | Cc1c(-c2noc(-c3cccc(N(C)C)c3)n2)nnn1Cc1cccc(F)c1 | -4.14%
61 | C=C(CCC(C(=O)O)[C@H]1[C@H](O)C[C@@]2(C)C3=C(CC[C@]12C)[C@@]1(C)CC[C@H](OC(C)=O)C(C)(C)[C@@H]1CC3)C(C)C (some centres undefined) | 3.27%
62 | Nn1c(SCC(=O)Nc2ccccc2F)nnc1-c1n[nH]c2c1CCC2 | -7.92%
63 | O=C(c1ccccc1F)N1CCCC1c1nccnc1-c1ncc[nH]1 (centres undefined) | 8.72%
64 | CCCc1nc2sc3c(N4CCC(C)CC4)ncnc3c2c2c1CCC2 | 2.73%
65 | COc1ccc(-c2cnc(SCCNC(=O)c3cccc(F)c3)[nH]2)cc1 | 12.3%
66 | Cc1ccc(-n2cc(-c3noc(C(=O)Nc4ccc(F)cc4C)n3)nn2)cc1 | 13.4%
67 | CCc1nnc(C2CCN(C(=O)c3ccc(F)cc3F)CC2)s1 | -5.47%
68 | Cn1cc(-c2nc(C(=O)Nc3ccc(F)cc3)cs2)c2cccnc21 | 21.1%
69 | C=C1CCC2[C@](C)(CCC[C@]2(C)C(=O)OC)[C@H]1CCc1ccoc1/C=C/C(=O)O (some centres undefined) | 48% (active)
70 | Cc1cc(C)n2c(SCC(=O)Nc3cc(C(C)(C)C)nn3-c3ccccc3)nnc2n1 | 6.69%
71 | CN1CCC(N(C)C(=O)c2ccc(Cl)c(S(=O)(=O)Nc3ccccc3C(=O)N(C)C3CCN(C)CC3)c2)CC1 | -0.184%
72 | O=C1CO[C@H]2CN(Cc3ncc[nH]3)C[C@H]2N1c1ccccc1 | 19.7%
73 | Oc1cccc2nc3c(O)cccc3nc12 | 61.8% (active)
74 | Cc1cc(NC(=O)COC(=O)c2cccc(C)c2O)ccc1Br | 5.74%
75 | CSc1nc2c(c(Nc3ccc(C(C)=O)cc3)n1)CCC2 | 53.2% (active)

Row | SMILES | inhibition
76 | COc1ccc(CCNC(=O)c2ccc3ccccc3c2)cc1OC | 54.7% (active)
77 | Cc1cc(C)n(CC2CCCCN2CC(=O)NC2(C#N)CCCC2)n1 (centres undefined) | 0.626%
78 | O=C(c1cccc(Nc2ncccn2)c1)N1CCOCC2(C1)CN(c1ccccc1)C(=O)O2 (centres undefined) | -1.6%
79 | CN(Cc1cccnc1Oc1ccccc1)C(=O)c1cnccn1 | -1.11%
80 | CCc1cc(=O)oc2cc(C)cc(OCC(=O)N3CCC4(O)CCCCC4C3)c12 (centres undefined) | -0.0724%
81 | N#Cc1ccc(NC(=O)Nc2cccn(Cc3ccccc3F)c2=O)cc1 | 86.6% (active)
82 | Clc1cc2nc(N3CCN(c4ccccn4)CC3)c3nncn3c2cc1Cl | 36.5% (active)
83 | CSc1ncccc1C(=O)OCc1ccc(Br)cc1 | 76.8% (active)
84 | Cc1cccc(OCc2nnc(C3(c4ccc(F)cc4)CCOCC3)o2)c1 | 13.2%
85 | CCN1C(=O)CCc2cc(NC(=O)Cc3ccc(OC)c(Cl)c3)ccc21 | 2.71%
86 | Cc1ccc(-c2cc3n(n2)CCCN(C(=O)c2ccccn2)C3)cc1 | 0.0245%
87 | COc1ccc(CCNC(=O)CSc2cn(CCNC(=O)c3ccccc3C)c3ccccc23)cc1OC | 13.1%
88 | Cc1ccc(NS(=O)(=O)c2cc3n(c2)CCN(C)C3=O)cc1 | -5.99%
89 | CCn1cc(C(=O)OCC(=O)Nc2cc(F)ccc2F)c(=O)c2ccc(C)nc21 | -0.0765%
90 | COc1ccccc1NC(=O)C1=C(C)Nc2ncnn2C1c1ccc(C)o1 (centres undefined) | 1.41%
91 | Cc1cccc(C)c1NC(=O)c1nnn(-c2ccc3noc(-c4ccccc4)c3c2)c1C | 8.24%
92 | COC(=O)c1ccc(C2Oc3ccccc3CN2c2ccccc2Cl)cc1 (centres undefined) | 34.3% (active)
93 | Cn1ccc(C(=O)NCc2cnc(C3CCCCO3)nc2)n1 (centres undefined) | 6.1%
94 | NS(=O)(=O)c1ccc(CNc2nc(CN3CCCCC3)nc3sc4c(c23)CCC4)cc1 | -16.9%
95 | CCCC(=O)Nc1nc2ccc(CCC(=O)NCc3ccc(F)cc3)cc2s1 | -4.54%
96 | CSc1ncccc1C(=O)Nc1ccnn1C(C)c1ccncc1 (centres undefined) | -28.1%
97 | CC1=C(C(=O)Nc2ccc(C)cc2C)C(c2cccs2)n2c(nc3ccccc32)N1 (centres undefined) | 6.45%
98 | Cc1noc(CNC(=O)c2cc(-c3ccco3)on2)n1 | -29.2%
99 | CCc1ccc(-n2c(SC(CC)C(=O)NCCOC)nc3n[nH]c(C)c3c2=N)cc1 (centres undefined) | -17.1%
